Shown are actives, neighbours in structure and some others; about 21% of the full set was active somewhere.
CHX counter: counter-screen for Shiga toxin inhibitors: cycloheximide protein synthesis inhibition | cell reporter, cycloheximide protein synthesis inhibition counterscreen | max response, % | hit rate 12% among 300,000 | AID 2314; in the data active = max response mostly above about 13%, no sharp cut-off; inactive = mostly below about 14%; also: read at 38.3 µM for the half of the compounds with a filed dose; 0% is about no effect
HCMV inh: human cytomegalovirus inhibition; HFF cells, HCMV-luciferase reporter, 72 h; hits give low values; activity change, negative = inhibition, % at 57.5 µM; hit rate 4.5% among 410,000; AID 1259415; in the data active = activity change below about -60%; inconclusive = no clear call, values can overlap the other calls; inactive = above about -39%; also: % is scaled to controls: 0 for no effect and ±100 for the full control effect
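Steps: HFFs plated, 16 h 37C; compounds added; HCMV-luciferase added to MOI 1 PFU/cell; 72 h 37C; OneGlo reagent, 5 min room temperature; luminescence read, normalized to controls.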
Pf growth 48h: inhibits P. falciparum growth in the first generation, 48 h. hit rate 5.9% among 310,000. Potency, µM (top dose mostly 28.7 µM), without a hit: top-dose activity change, negative = inhibition, hits mostly inhibitors. P. falciparum luciferase growth in erythrocytes, 48 h; also: potency is read from the fitted curve at half-maximal effect; % is scaled to controls: 0 for no effect and ±100 for the full control effect
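Luciferase-expressing P. falciparum in infected erythrocytes (2% hematocrit, 0.1% parasitemia final) in RPMI 1640/0.5% Albumax were exposed to compound for 48 hours at 37 C, 5% CO2; growth read as luminescence.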
Shiga toxin inh: Shiga toxin inhibition | hit rate 9.2% among 290,000 | AID 2315 | Vero cells, Shiga toxin protein synthesis inhibition reporter | inhibition, % at 38.7 µM; in the data active = inhibition mostly above about 28%, no sharp cut-off; inactive = mostly below about 43%; also: 0% is about no effect
Pf growth 96h: P. falciparum growth inhibition at 96 hours; P. falciparum luciferase reporter growth, 96 h; Potency, µM (top dose mostly 28.7 µM), without a hit: at the top dose activity change, negative = inhibition, actives largely listed as inhibitors; hit rate 6.9% among 320,000; AID 504834; also: potency is read from the fitted curve at half-maximal effect; % is scaled to controls: 0 for no effect and ±100 for the full control effect
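Cell-based qHTS: luciferase-tagged P. falciparum in erythrocytes (2% hematocrit, 0.05% parasitemia final) incubated with compounds for 96 hours, 37 C, 5% CO2; luciferase detection reagent then added and luminescence measured.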
HCV inhibitor: blocks hepatitis C virus; Potency, µM (highest dose often 41.8 µM), without a hit: at the top dose activity change, negative = inhibition, most hits filed as inhibitors; AID 651820; Huh7.5.1 HCVcc-Cre infection, luciferase reporter, 44 h; hit rate 3.4% among 340,000; also: potency is read from the fitted curve at half-maximal effect; % is scaled to controls: 0 for no effect and ±100 for the full control effect
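1,000 cells/well; 4 h culture; + compound; + HCVcc-Cre (~0.5 moi); 44 h; luciferase substrate, RT 15 min; read 15 sec.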
The depositor's hits bear a star; i = inactive; ? = inconclusive; . = no result given; + = active, no number; [ ] = dose if it differs, or a comment. Unless noted, calls follow the shape of the dose curve; as a rule, active = well fitted inhibition curve with a large enough effect; inconclusive = small, poorly fitted or top-dose-only effect, or another doubt; inactive = no such curve, though single readings can be large or run the other way.

SMILES	CHX counter	HCMV inh	Pf growth 48h	Shiga toxin inh	Pf growth 96h	HCV inhibitor
CN(C)S(=O)(=O)c1ccc2c(c1)C(=NO)c1cc(S(=O)(=O)N(C)C)ccc1-2	-3	-64*	-22%	1	2.6µM*	-21%
COc1cc(Cl)c(C)cc1NC(=O)CSc1nc2ccccc2o1	-3	-2	4%	5	10µM*	?
CCC(C)(C)n1nnnc1CN1CCN(C(c2ccccc2)c2ccccc2)CC1	-2	3	7.4µM*	10	82%	?
NCCCC[C@H](NC(=O)C1CCNCC1)c1nnc(CN)o1	1	.	41%	-11	32%	.
CC1CCCCC1NC(=O)/C(C#N)=C/c1ccc(F)c(F)c1 (stereo unspecified)	-2	26	12µM*	-6	?	25%
CCOC(=O)[C@H]1[C@H]2COc3ccc(Cl)cc3[C@@H]2N2C(=O)CN(Cc3ccco3)C(=O)[C@@]12C	.	9	?	.	?	-3%
O=C(CN1C(=O)CSc2ccc(S(=O)(=O)N3CCCCC3)cc21)NCc1cccnc1	-3	21	?	-5	2.3µM*	10%
CCCNS(=O)(=O)c1cccc(C(=O)OCc2cc(=O)oc3cc(OC)ccc23)c1	19*	-9	?	61	?	-27%
CSc1cccc(NC(=S)NC(=O)CCc2ccccc2)c1	23*	89	-1%	22	67%	?
Cc1ccc(C(=O)NCCc2nnc3ccc(SCC(=O)N4CCCC4)nn23)cc1	42*	44	-22%	53*	?	17%
COc1ccc2c(Cl)c(-c3nnc(SCC(=O)c4ccccc4)n3C)sc2c1	-2	-1	?	-3	.	11µM*
CCOc1ccc2nc(Cl)c(C3CC(c4ccco4)=NN3S(=O)(=O)c3ccccc3)cc2c1 (stereo unspecified)	-2	28	?	+	7.4µM*	?
Nc1ccc2nc(-c3ccccn3)[nH]c2c1	29*	63	?	53*	?	?
O=C(N/N=C/C(Br)=C/c1ccccc1)c1ccc([N+](=O)[O-])cc1	11	-11	-8%	4	18%	-29%
COc1cc(C2C(C#N)=C(N)N(N(C)C)C3=C2C(=O)CC(C)(C)C3)cc(OC)c1OC (stereo unspecified)	-3	-82*	-16%	-4	?	5%
Cn1c(=NCC(O)COc2ccccc2)sc2ccccc21 (stereo unspecified)	18	10	28%	23	12%	5%
CCOC(=O)c1c(NC(=O)COC(=O)CCCOc2ccc(OC)cc2)sc(C(=O)N(C)C)c1C	.	18	.	.	.	0%
COc1cc(CCC(=O)N2CCN(S(=O)(=O)c3ccc(C)c(C)c3)CC2)cc(OC)c1OC	0	58	?	-5	4.7µM*	?
COc1cccc(C(=O)NNC(=O)C(=O)Nc2cccc3ccccc23)c1	-1	-16	39%	-11	?	-14%
COc1ccc(NC(=O)COc2cccc3c2CCN(Cc2cccnc2)C3=O)cc1	1	24	?	-36	?	.
O=C(Cn1cc([N+](=O)[O-])cn1)Nc1nc2ccccc2s1	11	62	13%	16	40%	-23%
COc1ccc(S(=O)(=O)NCc2ccccn2)cc1NC(=O)c1ccccc1C	.	30	-5%	.	9%	22%
CCOC(=O)c1nnn(CC(=O)N2N=C(c3ccccc3)CC2c2ccccc2)c1C(=O)OCC (stereo unspecified)	-5	18	12µM*	4	?	11%
O=C(COc1ccc(Cl)cc1)Nc1ccc2nc(SCC(=O)N3CCCC3)sc2c1	.	42	.	.	.	.
O=C(Nc1ccc(S(=O)(=O)Nc2ncccn2)cc1)c1cccnc1	59*	11	19%	114*	-19%	2%
SMILES	CHX counter	HCMV inh	Pf growth 48h	Shiga toxin inh	Pf growth 96h	HCV inhibitor
CN(Cc1cccs1)C(=O)CCCc1c[nH]c2ccccc12	46*	5	42%	73*	77%	18%
O=C(CSc1ncnc2c1oc1ccccc12)NCc1ccco1	30*	41	0%	51*	-24%[5.75 µM]	-11%
COc1cccc(SCc2noc(C(=O)NC(C)C)c2C(=O)NC(C)C)c1	.	35	?	.	?	?
CC(C)CCNC(=O)CN1C(=O)CSc2ccc(S(=O)(=O)N3CCC(C)CC3)cc21	.	-24	.	.	.	.
Cc1ccc(/C=N/n2nnnc2N)cc1	.	33	.	.	.	18%
CC[C@@H]1Cc2[nH]c(=O)[nH]c(=O)c2[C@H](c2ccc(Cl)cc2)O1	.	-2	.	.	.	.
COc1cc(/C=C(\C#N)C(=O)Nc2cccc(C(=O)O)c2)ccc1OCc1ccc(F)cc1	25*	-19	-3%	61*	26%	6%
Cc1ccc(S(=O)(=O)c2cn(C)c3cc(N4CCN(C)CC4)c(F)cc3c2=O)c(C)c1	-8	-20	?	-30	16%	13µM*
CCN(CC(=O)Nc1cccc(OC)c1)C(=O)c1cnc(Cl)c(Cl)c1	-2	-25	3%	-3	21%	15%
O=C(CCc1ccccc1)N/N=C/c1cccc(O)c1	15*	?	-3%	6	-3%	9%
Cn1cnnc1SCC(=O)N1c2ccccc2-c2c(ssc2=S)C1(C)C	9	.	7%	-12	.	.
O=C(CSc1nc2ccccc2o1)c1cc2ccccc2oc1=O	25*	?	33%	89*	?	-6%
Cc1ccc(S(=O)(=O)N(CC(O)Cn2c3ccccc3c3ccccc32)c2cccc(C(N)=O)c2)cc1 (stereo unspecified)	.	-80*	.	.	.	.
COCN(C#N)c1nc(N(C)C)nc(N(C)C)n1	-2	3	9%	-4	38%	?
Cc1[nH]nc2nc(SCC(=O)NCC3CCCO3)n(-c3ccc(Br)cc3)c(=N)c12 (stereo unspecified)	-2	6	10µM*	-1	40%	-14%
Oc1ccc(N2CCN(C(c3cccnc3)c3nnnn3Cc3ccccc3)CC2)cc1 (stereo unspecified)	-1	-30	?	-6	?	-11%
Cc1ccc(N/C=C(/C#N)c2ccsc2)cc1	41*	27	122%	132*	130%	?
Cc1cccc(NC(=O)COc2ccccc2C(=O)NC(C)c2ccccc2)c1 (stereo unspecified)	6	.	10%	-20	9.3µM*	10µM*
C/C(=N/NC(=O)CC1N=C(Cc2ccccc2)NNC1=O)c1cccnc1 (stereo unspecified)	7	-29	15%	-5	-1%	8%
Cc1ccc(Cl)cc1NC(=O)CON=C(N)c1ccccc1	.	-19	4%	.	4%	?
Cc1cc(N2CCCC2)nc2ccc(NC(=S)NCCCN3CCC(C)CC3)cc12	-6	-88*	?	-4	-24%	10µM*
COc1ccc(C(=O)Nc2ccc3oc(Cc4ccc(Cl)cc4)nc3c2)cc1OC	-5	-23	.	-9	.	11µM*
C/C(=N\NC(=O)c1nn(C)c(C)c1Br)c1ccc(NC(=O)C2CCCC2)cc1	41*	94	-18%	107*	13µM*	?
NS(=O)(=O)c1ccc(CCNC(=O)c2ccc(NS(=O)(=O)c3ccc4[nH]c(=O)[nH]c4c3)cc2)cc1	.	-26	-3%	.	5%	-4%
Oc1ccc(Br)cc1-c1cc(-c2ccccc2)n[nH]1	16*	100	5.2µM*	16	3.3µM*	?
c1ccc2c(c1)oc1c(NCCCn3ccnc3)ncnc12	-4	-16	5%	-11	?	11%
CCCOc1cccc(C(=O)N(Cc2ccccc2)C2CCS(=O)(=O)C2)c1 (stereo unspecified)	-4	-66*	3%	-5	?	14%
